# Inconclusive results are not listed. Activity calls are given as the source filed them. Unless noted, the call rests on the fitted dose curve; in most records, active means well fitted curve in either direction with a large enough effect (not every such curve was filed as active); inconclusive means small, poorly fitted or top-dose-only effect, or another doubt; inactive means flat fitted curve, though single readings scatter.
# Legend:
# [1] = target: Lysosomal acid glucosylceramidase (Homo sapiens) (UniProt P04062); assay: Glucocerebrosidase-p2 (AID 348; in the data active means potency below about 10 µM; further: potency means the concentration at half of the fitted maximal effect); conditions: purified GBA, blue fluorogenic substrate, 40 min
# In short: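 Compounds titrated from 0.6 nM upwards against 0.2 nM enzyme in pH 5.9 citric acid/KH2PO4, taurocholate, tween-20; blue fluorogenic substrate 80 uM, 40 min room temperature, stopped and read Ex 365/Em 440 for AC50.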
# [2] = AP1 Signaling Pathway (AID 357); conditions: ME-180 AP-1-bla reporter, EGF-induced, beta-lactamase ratio, 5 h; at 7.69 µM (top of the series) unless noted;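 further: ME-180 reporter cells stimulated with EGF at its EC50 level; on the % scale 0 is the no-effect control and ±100 the full control effect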
# In short: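 Modulation of EGF-driven AP-1 transcription was assessed with a beta-lactamase reporter in ME-180 cells. Compound and EC50 EGF were co-incubated 5 hours at 37 °C before 2.5-hour CCF4 loading at room temperature and dual-emission reading.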
# [3] = target: Cytochrome P450 1A2 (Homo sapiens) (UniProt P05177); assay: p450-cyp1a2 (AID 410; calls by dose curve; further: potency means the concentration at half of the fitted maximal effect;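 on activity change, negative = inhibition: -100% = full effect of reference inhibitor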); conditions: recombinant CYP1A2, luciferin-ME demethylation, luminescence; series mostly up to 57 µM
# In short: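 Inhibition was calculated relative to 57 uM furafylline (full inhibition). The reaction used human CYP1A2 at 20nM with Luciferin-ME at its Km, 100uM, driven by an NADPH-regenerating system for 60 min at room temperature.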
# [4] = NFAT Signaling Pathway (AID 444); conditions: Jurkat NFAT-bla M1, carbachol, beta-lactamase ratio, 5 h; at 7.69 µM (top of the series) unless noted;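 further: carbachol stimulus at about its EC50 of 1 µM final; on the % scale 0 is the no-effect control and ±100 the full control effect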
# In short: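 Jurkat cells with NFAT-driven β-lactamase reporter and co-expressed M1 receptor, stimulated with carbachol (final 1 uM, ~EC50), compound titration, 5 h at 37 °C. CCF4 loaded 1 h at RT; 460/530 nm ratio gave %activity and AC50.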
# [5] = target: Glucocorticoid receptor (Homo sapiens) (UniProt P04150); assay: GR-EFC Redistribution (AID 451; calls by dose curve; further: potency means the concentration at half of the fitted maximal effect); conditions: CHO-K1 GR-EFC translocation, beta-gal luminescence, 2 h
# In short: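 CHO-K1 cells expressing nuclear EA and GR-ED fragments of b-gal; compounds titrated up to 46 uM final, 2 h at 37 C. GR nuclear translocation read as complemented b-gal luminescence after 1 h RT detection.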
# [6] = target: Mitogen-activated protein kinase 10 (Mus musculus) (UniProt Q61831); assay: JNK3 AlphaScreen Assay (AID 530); conditions: JNK3 lysate, c-Jun phosphorylation; series mostly up to 57.1 µM;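 further: kinase came from lysate of stimulated human HepG2 cells; signal reports phosphorylation of biotinylated GST-cJun 1-79 at Ser73 with 10 µM ATP; on the % scale 0 is the no-effect control and ±100 the full control effect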
# In short: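 qHTS format: compounds tested as titrations against IL-1beta/TNF-alpha-activated HepG2 lysate JNK3 with biotin-GST-cJun substrate and 10 uM ATP at room temperature. Loss of anti-phospho-cJun AlphaScreen signal indicates inhibition.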
# [7] = target: 3',5'-cyclic-AMP phosphodiesterase 4B (Homo sapiens) (UniProt Q07343); assay: qHTS Assay for Inhibitors of PDE-IV (AID 607; active means well fitted activation curve with a large enough effect in the main read-out, with a control signal flat, not every such curve was filed as active; further: % of control where 0% means no effect); conditions: HEK293 ACTOne CNG channel cells, membrane potential fluorescence; series mostly up to 22.9 µM
# In short: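 Cell-based read-out of cAMP via a modified cyclic nucleotide-gated channel and membrane potential dye (535/590 nm) in HEK293 cells expressing PDE4 endogenously. Compounds tested up to 22.9 uM final; 100 uM RO 20-1724 reference.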
# [8] = target: Cytochrome P450 2C9 (Homo sapiens) (UniProt P11712); assay: qHTS Assay for Inhibitors and Substrates of Cytochrome P450 2C9 (AID 883; active means well fitted curve in the direction sought with a large enough effect; an effect the other way counts as inactive or inconclusive; further: on the % scale 0 is the no-effect control and ±100 the full control effect; nearly all actives have a fitted effect of over 60% in size); conditions: recombinant CYP2C9, luciferin-H luminescence, 60 min; series mostly up to 57.1 µM
# In short: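 Signal: luciferase luminescence reporting luciferin produced by CYP2C9. Conditions: 10nM enzyme, Luciferin-H 100uM at KM, 25mM KPO4, 37C, 60 min NADPH-driven reaction. Reference: 57uM sulphaphenazole as 100% inhibition.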
# [9] = target: Cytochrome P450 3A4 (Homo sapiens) (UniProt P08684); assay: qHTS Assay for Inhibitors and Substrates of Cytochrome P450 3A4 (AID 884; active means well fitted curve in the direction sought with a large enough effect; an effect the other way counts as inactive or inconclusive; further: on the % scale 0 is the no-effect control and ±100 the full control effect; nearly all actives have a fitted effect of over 50% in size); conditions: recombinant CYP3A4, Luciferin-PPXE luminescence; series mostly up to 57.1 µM
# In short: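 20 nM human CYP3A4 with 25 uM Luciferin-PPXE (at KM) in 200 mM KPO4, preincubated 10 min with compound; NADPH regeneration started a 60 min RT reaction. Luciferin detected by luminescence, normalized to 57 uM ketoconazole as full inhibition.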
# [10] = target: Cytochrome P450 2D6 (Homo sapiens) (UniProt P10635); assay: qHTS Assay for Inhibitors and Substrates of Cytochrome P450 2D6 (AID 891; active means well fitted curve in the direction sought with a large enough effect; an effect the other way counts as inactive or inconclusive;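 further: luciferin methyl ether substrate demethylated by CYP2D6 with NADPH regeneration; on the % scale 0 is the no-effect control and ±100 the full control effect; nearly all actives have a fitted effect of over 60% in size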); conditions: recombinant CYP2D6, luciferin-ME EGE luminescence; series mostly up to 57.1 µM
# In short: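 Human CYP2D6 (5 nM) with 30 uM Luciferin-ME EGE (at Km) in 100 mM KPO4, compound preincubated 10 min, then NADPH regeneration system for 60 min at room temperature. Luciferin read by luminescence; normalized to 1.43 uM quinidine.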
# [11] = target: Cytochrome P450 2C19 (Homo sapiens) (UniProt P33261); assay: qHTS Assay for Inhibitors and Substrates of Cytochrome P450 2C19 (AID 899; active means well fitted curve in the direction sought with a large enough effect; an effect the other way counts as inactive or inconclusive; further: on the % scale 0 is the no-effect control and ±100 the full control effect; nearly all actives have a fitted effect of over 60% in size); conditions: recombinant CYP2C19, luciferin-H EGE luminescence; series mostly up to 57.1 µM
# In short: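 Signal comes from luciferase acting on luciferin released by CYP2C19-mediated hydroxylation of Luciferin-H EGE, 10uM (KM). Assay mix: 5nM enzyme, 50mM KPO4; 60 min at 37C with NADPH regeneration. Data normalized against 57uM ketoconazole.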
# [12] = qHTS Assay for Lipid Storage Modulators (AID 1519; calls by dose curve); conditions: Drosophila S3 cells, BODIPY lipid droplet/cell ratio, laser cytometry, cells loaded with oleic acid; for activity change, negative = inhibition: at 57.5 µM (top of the series)
# In short: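 Cells seeded at 5,000 per well were treated with compounds over a concentration series and loaded with oleic acid (400 uM, as added). Lipid droplet fluorescence (488 nm excitation, 500-530 nm channel) was read by laser-scanning cytometry and normalized to 20 uM Triacsin C.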
# [13] = Primary qHTS for small molecule stabilizers of the endoplasmic reticulum resident proteome: Secreted ER Calcium Modulated Protein (SERCaMP) assay (AID 1508630; active means well fitted curve in the direction sought with a large enough effect; an effect the other way counts as inactive or inconclusive; further: on the % scale 0 is the no-effect control and ±100 the full control effect); conditions: SH-SY5Y GLuc-SERCaMP (Gaussia luciferase released on ER calcium loss) secretion, thapsigargin, luminescence; series mostly up to 38.4 µM
# In short: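 GLuc-SERCaMP-expressing SH-SY5Y cells, pretreated 16 h with compound, are challenged with thapsigargin to empty ER calcium stores; after 4 h, coelenterazine is added directly to the medium and luminescence is imaged.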
# [14] = target: Glucocorticoid receptor (Homo sapiens) (UniProt P04150); assay: GR-GFP Redistribution (AID 450;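 active means compounds whose dose series gives a full or clear partial fitted curve of increased nuclear translocation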; further: potency means the concentration at half of the fitted maximal effect); conditions: U2OS GR-GFP nuclear translocation, laser cytometry, 2 h
# [15] = qHTS Assay for Identification of Small Molecule Agonists for Hypoxia Response Element Signaling Pathway (AID 914; active means well fitted activation curve with a large enough effect in the signal ratio, with a control signal flat, not every such curve was filed as active; the % refers to the signal ratio; further: potency means the concentration at half of the fitted maximal effect); conditions: ME-180 HRE-bla reporter, beta-lactamase ratio, CoCl2, 17 h; activation: stronger effect = higher value
# In short: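 Cells were plated overnight, pin-dosed with compound in a titration series, co-stimulated with EC50 CoCl2 and incubated 17 hours at 37 degrees Celsius. CCF4 substrate was then loaded, and AC50 values came from the 460nm/530nm ratio.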
# [16] = Stat Signaling Pathway (AID 446); conditions: ME-180 SIE beta-lactamase reporter, IL-6 stimulated, 5 h; at 7.69 µM (top of the series) unless noted
# In short: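 Reporter line: ME-180 cervical carcinoma, SIE-beta-lactamase. Treatment: compound with 40 pM IL-6, 5 hrs, 37 C, in low-serum OPTI-MEM with 10 mM HEPES pH 7.3. Detection: 460/530 nm fluorescence.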
# [17] = target: Cytochrome P450 3A4 (Homo sapiens) (UniProt P08684); assay: qHTS Assay for Activators of Cytochrome P450 3A4 (AID 885; active means well fitted curve in the direction sought with a large enough effect; an effect the other way counts as inactive or inconclusive; further: nearly all actives have a fitted effect of over 65% in size); conditions: recombinant CYP3A4, Luciferin-PPXE luminescence, 60 min; series mostly up to 57.1 µM
# In short: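 Signal was normalized against complete inhibition by 57 uM ketoconazole. The reaction used 20nM CYP3A4 with 25uM Luciferin-PPXE, 10-min compound preincubation and a 60-min NADPH-supported step at RT.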
# [18] = Confirmation and Secondary Assay for Modulators of Hemoglobin Beta Chain Splicing at IVS2 654 locus (AID 910; active means well fitted curve in the direction sought with a large enough effect; an effect the other way counts as inactive or inconclusive;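 further: HeLa cells stably carrying EGFP split by mutant beta-globin IVS2-654 intron; % of control where 0% means no effect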); conditions: HeLa EGFP-654 splicing reporter, GFP fluorescence, 48 h; series mostly up to 38.3 µM
# In short: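 HeLa cells stably expressing EGFP interrupted by β-globin IVS2-654 intron, seeded overnight in Opti-MEM/2% FCS, then treated 2 days at 37 °C. Restored splicing read as total peak GFP intensity per well by laser scanning cytometry (488 nm excitation, 500–520 nm emission); 500 nM antisense PNA as control.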
# [19] = Confirmation and Secondary Assay for Modulators of Hemoglobin Beta Chain Splicing at IVS2 705 locus (AID 930; active means well fitted curve in the direction sought with a large enough effect; an effect the other way counts as inactive or inconclusive;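 further: HeLa cells stably expressing the EGFP-705 splicing reporter; GFP fluorescence per well restored by corrected splicing of the IVS2-705 intron in EGFP; % of control where 0% means no effect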); conditions: HeLa EGFP-705 splicing reporter, GFP fluorescence, 48 h; series mostly up to 38.3 µM
# In short: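 Splice-correction reporter: EGFP cDNA split by beta-globin intron 2 bearing the 705 mutation, stably in HeLa. Compound incubation 2 days, 37C; fluorescent objects 5-250 µm summed per well.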
# [20] = target: Ubiquitin carboxyl-terminal hydrolase 1 (Homo sapiens) (UniProt O94782); assay: Inhibitors of USP1/UAF1: Pilot qHTS (AID 504865; active means well fitted curve in the direction sought with a large enough effect; an effect the other way counts as inactive or inconclusive;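 further: rhodamine fluorescence freed from ubiquitin-rhodamine substrate followed over time; top concentration of the series differs between compounds; on the % scale 0 is the no-effect control and ±100 the full control effect; nearly all actives have a fitted effect of over 35% in size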); conditions: purified USP1/UAF1, Ub-rhodamine cleavage fluorescence; series mostly up to 54.9 µM
# In short: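 Deubiquitinase activity followed as kinetic rhodamine fluorescence release from 150 nM Ub-Rho. 1 nM USP1/UAF1 with compound, after 15 min room-temperature preincubation, in HEPES pH 7.8 buffer containing TCEP, EDTA, BSA and Tween-20.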
# [21] = measured here: cell count channel max response
# [22] = measured here: lipid channel max response
# Lysosomal acid glucosylceramidase (Homo sapiens), sequence (P04062 whole entry, looked up): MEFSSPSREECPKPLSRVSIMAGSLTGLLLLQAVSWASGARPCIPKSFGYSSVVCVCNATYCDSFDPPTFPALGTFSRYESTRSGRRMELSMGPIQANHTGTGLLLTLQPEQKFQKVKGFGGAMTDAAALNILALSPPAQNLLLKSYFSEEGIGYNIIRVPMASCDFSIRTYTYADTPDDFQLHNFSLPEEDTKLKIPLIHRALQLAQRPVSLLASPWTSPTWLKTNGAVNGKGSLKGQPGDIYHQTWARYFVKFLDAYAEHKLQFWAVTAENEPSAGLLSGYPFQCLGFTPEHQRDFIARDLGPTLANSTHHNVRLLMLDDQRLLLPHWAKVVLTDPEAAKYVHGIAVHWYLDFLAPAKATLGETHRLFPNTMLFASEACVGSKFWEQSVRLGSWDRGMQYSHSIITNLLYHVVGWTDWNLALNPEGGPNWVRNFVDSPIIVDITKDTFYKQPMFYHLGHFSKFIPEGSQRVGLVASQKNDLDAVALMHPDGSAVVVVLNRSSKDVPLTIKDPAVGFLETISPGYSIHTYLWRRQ
# Glucocorticoid receptor (Homo sapiens), sequence (P04150 whole entry, looked up, the tested form may be a part): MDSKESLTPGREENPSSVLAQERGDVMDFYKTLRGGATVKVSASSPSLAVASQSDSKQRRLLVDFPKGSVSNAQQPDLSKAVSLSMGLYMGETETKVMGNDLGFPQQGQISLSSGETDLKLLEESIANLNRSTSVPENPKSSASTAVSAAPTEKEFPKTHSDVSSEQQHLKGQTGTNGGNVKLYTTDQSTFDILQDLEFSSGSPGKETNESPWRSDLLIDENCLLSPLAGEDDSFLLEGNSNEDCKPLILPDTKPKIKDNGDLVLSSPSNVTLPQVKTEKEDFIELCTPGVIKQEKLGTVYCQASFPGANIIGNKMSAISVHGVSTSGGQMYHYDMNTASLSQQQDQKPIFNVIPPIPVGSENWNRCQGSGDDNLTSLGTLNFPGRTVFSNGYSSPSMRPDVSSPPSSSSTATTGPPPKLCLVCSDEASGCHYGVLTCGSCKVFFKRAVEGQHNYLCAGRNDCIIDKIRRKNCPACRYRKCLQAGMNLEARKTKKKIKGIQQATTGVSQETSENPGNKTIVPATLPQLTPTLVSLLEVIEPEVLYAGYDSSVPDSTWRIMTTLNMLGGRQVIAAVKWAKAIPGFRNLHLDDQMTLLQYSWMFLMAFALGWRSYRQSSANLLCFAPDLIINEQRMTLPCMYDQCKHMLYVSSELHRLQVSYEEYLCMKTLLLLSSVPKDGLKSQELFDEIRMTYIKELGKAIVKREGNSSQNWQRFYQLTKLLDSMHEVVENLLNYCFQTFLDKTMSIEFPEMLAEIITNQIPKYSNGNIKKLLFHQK
# 3',5'-cyclic-AMP phosphodiesterase 4B (Homo sapiens), sequence (Q07343 whole entry, looked up): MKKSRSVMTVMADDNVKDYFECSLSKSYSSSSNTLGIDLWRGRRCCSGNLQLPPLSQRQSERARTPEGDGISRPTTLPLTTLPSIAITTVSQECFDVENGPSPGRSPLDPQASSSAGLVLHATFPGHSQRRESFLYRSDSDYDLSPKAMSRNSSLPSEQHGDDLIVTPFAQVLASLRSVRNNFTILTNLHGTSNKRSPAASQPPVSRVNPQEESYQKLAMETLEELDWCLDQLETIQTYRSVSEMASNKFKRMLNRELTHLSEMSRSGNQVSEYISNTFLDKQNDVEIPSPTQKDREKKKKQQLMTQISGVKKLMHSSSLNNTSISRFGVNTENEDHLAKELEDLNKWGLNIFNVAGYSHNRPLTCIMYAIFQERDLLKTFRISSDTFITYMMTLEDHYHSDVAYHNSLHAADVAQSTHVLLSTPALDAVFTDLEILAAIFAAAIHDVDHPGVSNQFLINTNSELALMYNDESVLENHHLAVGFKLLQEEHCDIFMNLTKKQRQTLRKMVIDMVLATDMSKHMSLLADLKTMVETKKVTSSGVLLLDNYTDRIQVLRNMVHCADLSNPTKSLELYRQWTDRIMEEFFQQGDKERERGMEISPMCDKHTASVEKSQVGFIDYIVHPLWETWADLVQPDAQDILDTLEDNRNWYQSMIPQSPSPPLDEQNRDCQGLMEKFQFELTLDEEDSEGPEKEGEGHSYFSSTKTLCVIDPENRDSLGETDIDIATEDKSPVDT
# Cytochrome P450 1A2 (Homo sapiens), sequence (P05177 whole entry, looked up): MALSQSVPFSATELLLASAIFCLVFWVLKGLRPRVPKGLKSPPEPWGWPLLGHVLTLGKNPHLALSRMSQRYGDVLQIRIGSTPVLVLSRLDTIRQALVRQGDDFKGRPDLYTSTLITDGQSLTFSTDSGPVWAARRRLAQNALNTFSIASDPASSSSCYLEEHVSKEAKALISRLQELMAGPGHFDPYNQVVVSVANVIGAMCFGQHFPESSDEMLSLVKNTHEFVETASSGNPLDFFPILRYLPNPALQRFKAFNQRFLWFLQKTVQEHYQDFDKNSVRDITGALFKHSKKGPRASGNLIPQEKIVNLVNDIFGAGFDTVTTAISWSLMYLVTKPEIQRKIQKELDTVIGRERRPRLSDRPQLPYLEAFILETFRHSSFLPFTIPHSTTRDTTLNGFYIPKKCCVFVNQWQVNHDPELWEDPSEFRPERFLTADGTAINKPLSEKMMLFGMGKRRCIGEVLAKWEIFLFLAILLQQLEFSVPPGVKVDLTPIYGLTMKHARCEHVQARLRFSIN
# Cytochrome P450 3A4 (Homo sapiens), sequence (P08684 whole entry, looked up): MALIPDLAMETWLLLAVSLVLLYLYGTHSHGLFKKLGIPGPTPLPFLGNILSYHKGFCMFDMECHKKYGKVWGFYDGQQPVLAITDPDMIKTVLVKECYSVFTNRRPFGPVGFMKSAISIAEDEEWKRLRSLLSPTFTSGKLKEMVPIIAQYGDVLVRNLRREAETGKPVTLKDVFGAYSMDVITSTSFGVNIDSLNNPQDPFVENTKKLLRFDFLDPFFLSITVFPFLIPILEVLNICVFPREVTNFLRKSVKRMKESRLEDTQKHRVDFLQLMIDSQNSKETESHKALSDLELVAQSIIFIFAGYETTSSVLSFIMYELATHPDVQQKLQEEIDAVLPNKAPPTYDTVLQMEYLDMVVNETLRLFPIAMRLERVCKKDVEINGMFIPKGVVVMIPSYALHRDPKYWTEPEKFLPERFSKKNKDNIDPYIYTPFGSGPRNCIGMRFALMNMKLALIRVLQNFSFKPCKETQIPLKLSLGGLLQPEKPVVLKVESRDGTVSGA
# Cytochrome P450 2C9 (Homo sapiens), sequence (P11712 whole entry, looked up): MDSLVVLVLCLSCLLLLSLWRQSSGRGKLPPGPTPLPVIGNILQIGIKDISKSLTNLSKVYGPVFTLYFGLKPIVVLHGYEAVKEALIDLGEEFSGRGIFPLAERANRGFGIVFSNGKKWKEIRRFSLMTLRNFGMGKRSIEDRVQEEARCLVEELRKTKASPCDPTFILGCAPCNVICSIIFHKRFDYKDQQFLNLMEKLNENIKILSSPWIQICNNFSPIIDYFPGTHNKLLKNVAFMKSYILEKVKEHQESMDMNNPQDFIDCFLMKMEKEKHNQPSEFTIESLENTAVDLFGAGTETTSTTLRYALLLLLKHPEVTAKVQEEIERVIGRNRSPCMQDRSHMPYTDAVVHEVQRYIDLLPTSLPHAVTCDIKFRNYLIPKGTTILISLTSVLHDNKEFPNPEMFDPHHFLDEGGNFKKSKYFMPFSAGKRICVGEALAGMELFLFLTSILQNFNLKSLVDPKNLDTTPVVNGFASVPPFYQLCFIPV
# Ubiquitin carboxyl-terminal hydrolase 1 (Homo sapiens), sequence (O94782 whole entry, looked up): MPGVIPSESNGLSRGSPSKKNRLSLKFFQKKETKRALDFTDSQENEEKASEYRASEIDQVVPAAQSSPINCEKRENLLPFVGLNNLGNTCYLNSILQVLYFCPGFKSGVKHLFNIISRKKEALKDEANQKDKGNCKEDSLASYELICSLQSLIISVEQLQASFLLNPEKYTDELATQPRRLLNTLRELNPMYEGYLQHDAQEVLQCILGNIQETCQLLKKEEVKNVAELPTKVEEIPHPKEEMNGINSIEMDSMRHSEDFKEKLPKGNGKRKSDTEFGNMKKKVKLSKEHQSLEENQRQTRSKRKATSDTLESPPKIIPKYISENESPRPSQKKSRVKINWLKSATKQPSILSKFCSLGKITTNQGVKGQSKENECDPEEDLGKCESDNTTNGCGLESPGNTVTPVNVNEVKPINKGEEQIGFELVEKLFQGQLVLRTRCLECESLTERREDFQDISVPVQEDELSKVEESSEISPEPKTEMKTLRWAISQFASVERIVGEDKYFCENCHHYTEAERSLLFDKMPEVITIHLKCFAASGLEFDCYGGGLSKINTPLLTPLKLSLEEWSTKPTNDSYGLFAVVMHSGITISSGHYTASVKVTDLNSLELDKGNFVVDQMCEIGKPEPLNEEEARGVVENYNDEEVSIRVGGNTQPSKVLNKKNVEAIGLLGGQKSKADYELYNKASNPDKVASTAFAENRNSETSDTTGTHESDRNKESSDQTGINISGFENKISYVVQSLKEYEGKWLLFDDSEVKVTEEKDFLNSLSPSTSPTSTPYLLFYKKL
# Cytochrome P450 2D6 (Homo sapiens), sequence (P10635 whole entry, looked up): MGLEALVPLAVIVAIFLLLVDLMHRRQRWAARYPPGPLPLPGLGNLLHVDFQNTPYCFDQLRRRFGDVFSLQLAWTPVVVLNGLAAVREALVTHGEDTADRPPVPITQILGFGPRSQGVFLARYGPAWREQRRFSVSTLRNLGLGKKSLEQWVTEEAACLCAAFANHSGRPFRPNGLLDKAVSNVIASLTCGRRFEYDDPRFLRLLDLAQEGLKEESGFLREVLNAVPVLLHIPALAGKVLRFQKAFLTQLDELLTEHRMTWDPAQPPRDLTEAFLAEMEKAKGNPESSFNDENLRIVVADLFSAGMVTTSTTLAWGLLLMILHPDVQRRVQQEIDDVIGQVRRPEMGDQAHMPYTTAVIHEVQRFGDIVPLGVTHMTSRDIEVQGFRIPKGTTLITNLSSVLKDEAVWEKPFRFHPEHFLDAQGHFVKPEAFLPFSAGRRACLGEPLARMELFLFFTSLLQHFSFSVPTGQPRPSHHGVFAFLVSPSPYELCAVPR
smiles,measurement,setting,value
Cc1noc(C)c1C(=O)N1CCC2(CC1)CCN(c1cccc(-c3ccccc3)c1)CC2,Potency,[1],> 11.4 µM (inactive)
same,"activity change, negative = inhibition",[2],-13.8% (inactive)
same,Potency,[3],inactive
same,"activity change, negative = inhibition",[4],-2.13% (inactive)
same,Potency,[5],> 46 µM (inactive)
same,outcome,[6],inactive
same,Potency,[7],inactive
same,Potency,[8],inactive
same,Potency,[9],inactive
same,Potency,[10],inactive
same,Potency,[11],inactive
same,"activity change, negative = inhibition",[12],-7.36% (inactive)
same,max response,[12]; [21],-11.4%
same,max response,[12]; [22],-15.8%
same,Potency,[13],inactive
O=c1c(-c2cc(F)cc(F)c2)nc2cnc(N3CCOCC3)nc2n1C1CC1,Potency,[1],> 11.4 µM (inactive)
same,"activity change, negative = inhibition",[2],7.91% (inactive)
same,Potency,[3],1 µM (active)
same,"activity change, negative = inhibition",[4],6.75% (inactive)
same,Potency,[14],> 9.22 µM (inactive)
same,Potency,[5],> 46 µM (inactive)
same,outcome,[6],inactive
same,Potency,[15],1.58 µM (active)
same,"activity change, negative = inhibition",[12],0.7% (inactive)
same,max response,[12]; [21],9.59%
same,max response,[12]; [22],11.7%
same,Potency,[13],inactive
Cc1cnc(CNc2ncncc2-c2ccccc2C#N)cn1,Potency,[1],> 11.4 µM (inactive)
same,"activity change, negative = inhibition",[2],8.99% (inactive)
same,Potency,[3],0.251 µM (active)
same,"activity, negative = inhibition",[16],-4.72% (inactive)
same,Potency,[14],> 46 µM (inactive)
same,Potency,[5],> 46 µM (inactive)
same,outcome,[6],inactive
same,Potency,[7],inactive
same,Potency,[17],inactive
same,outcome,[18],inactive
same,outcome,[19],inactive
same,"activity change, negative = inhibition",[12],8.38% (inactive)
same,max response,[12]; [21],14%
same,max response,[12]; [22],24.3%
same,Potency,[20],inactive
same,Potency,[13],inactive
COCC(=O)N1CCC2(CCCN(Cc3cc(C(F)(F)F)cc(C(F)(F)F)c3)C2)CC1,Potency,[1],> 11.4 µM (inactive)
same,"activity change, negative = inhibition",[2],-15.5% (inactive)
same,Potency,[3],inactive
same,"activity change, negative = inhibition",[4],-0.717% (inactive)
same,"activity, negative = inhibition",[16],3.96% (inactive)
same,outcome,[6],inactive
same,Potency,[7],inactive
same,Potency,[17],inactive
same,"activity change, negative = inhibition",[12],-0.278% (inactive)
same,max response,[12]; [21],26.3%
same,max response,[12]; [22],28.3%
same,Potency,[13],inactive
Cn1cc(-c2nc3cnc(Oc4cccc(Cl)c4)nc3n(CCC#N)c2=O)c2ccccc21,Potency,[1],> 11.4 µM (inactive)
same,"activity change, negative = inhibition",[2],0.05% (inactive)
same,Potency,[3],2.51 µM (active)
same,"activity change, negative = inhibition",[4],21.5% (inactive)
same,Potency,[14],> 9.22 µM (inactive)
same,Potency,[5],> 46 µM (inactive)
same,Potency,[7],inactive
same,Potency,[8],inactive
same,Potency,[17],inactive
same,Potency,[15],1.58 µM (active)
same,"activity change, negative = inhibition",[12],-7.95% (inactive)
same,max response,[12]; [21],6.76%
same,max response,[12]; [22],0.937%
same,Potency,[13],inactive
N#CCCn1c(=O)c(-c2cccs2)nc2cnc(OCc3ccccc3)nc21,Potency,[1],> 11.4 µM (inactive)
same,"activity change, negative = inhibition",[2],9.62% (inactive)
same,Potency,[3],3.98 µM (active)
same,"activity change, negative = inhibition",[4],6.28% (inactive)
same,Potency,[14],> 9.22 µM (inactive)
same,Potency,[5],> 46 µM (inactive)
same,outcome,[6],inactive
same,Potency,[7],inactive
same,Potency,[15],3.16 µM (active)
same,"activity change, negative = inhibition",[12],-2.65% (inactive)
same,max response,[12]; [21],0.666%
same,max response,[12]; [22],1.75%
same,Potency,[13],inactive
